CYP2C9 act: increases human cytochrome P450 2C9 activity | activation factor at 5 µM | recombinant CYP2C9, luciferin-H conversion, luminescence; hits give high values; factor 1 = untreated enzyme, 0 = blocked | 1.4% of 96,000 active | AID 1024;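 active = activation factor of 2 or more for CYP2C9 at a 5 µM dose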;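 also: 0 = sulfaphenazole-blocked wells and 1 = vehicle-only wells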
Target sequence (P11712 whole entry, looked up): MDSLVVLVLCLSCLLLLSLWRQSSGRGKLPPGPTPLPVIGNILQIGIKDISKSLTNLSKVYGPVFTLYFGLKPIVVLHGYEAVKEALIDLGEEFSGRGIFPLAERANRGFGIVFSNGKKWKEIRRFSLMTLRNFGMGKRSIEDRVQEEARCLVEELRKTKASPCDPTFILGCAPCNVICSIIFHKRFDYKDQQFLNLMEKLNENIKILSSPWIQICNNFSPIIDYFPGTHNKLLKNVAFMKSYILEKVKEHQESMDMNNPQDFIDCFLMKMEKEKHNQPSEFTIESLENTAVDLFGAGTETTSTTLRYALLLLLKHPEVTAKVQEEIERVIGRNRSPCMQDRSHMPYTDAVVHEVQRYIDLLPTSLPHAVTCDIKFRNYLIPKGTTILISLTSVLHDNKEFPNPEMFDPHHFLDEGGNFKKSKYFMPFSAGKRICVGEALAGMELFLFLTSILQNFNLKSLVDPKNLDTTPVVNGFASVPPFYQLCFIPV
CYP2C19 inh: human CYP2C19 inhibition. CYP2C19 Supersomes, luciferin-H EGE luminescence, 30 min. P33261. 21% of 96,000 active. inhibition, % at 5 µM;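 active = CYP2C19 inhibition above a set limit at 5 µM in the primary screen, cut at about 50% in these data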;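 also: plate controls were negative control wells for no effect and 2.5 mM tranylcypromine positive control for full effect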
MRP-1 activ: MRP-1 activation | AID 799 | H69AR cells + doxorubicin, viability rescue, CellTiter-Glo | 0.61% of 140,000 active | viability increase, % at 10 µM;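 active = viability gain under doxorubicin at or above a set limit, the compound median plus 3 SD, cut at about 4.7% in these data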;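 also: MRP-1 overexpressing cells given doxorubicin 25 µM after compound pretreatment; 18-22 h compound pretreatment then 72 h with doxorubicin before readout; 0% = doxorubicin-only wells and 100% = vehicle-treated cells without doxorubicin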
MRP reversal: reverses drug resistance mediated by MRP. H69AR cells + 2 uM doxorubicin, CellTiter-Glo, 72 h. differential viability (reversal), % at 10 µM. 0.04% of 85,000 active. AID 602;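 active = viability drop by adding the cancer drug above about 55%, with treated viability meeting a 40% cutoff, limit read from the data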;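 also: viability without doxorubicin minus viability with 2 µM doxorubicin for each compound; larger differential means the compound sensitizes cells more to doxorubicin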
CYP2C9 inhib: blocks human cytochrome P450 2C9; P11712; CYP2C9 Supersomes, luciferin-H conversion, luminescence; inhibition, % at 5 µM; 20% of 96,000 active;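 active = blocking of liver enzyme CYP2C9 beyond about 50% at 5 µM, limit read from the data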
CYP2C19 activ: activators of human cytochrome P450 2C19 | recombinant CYP2C19, luciferin-H EGE luminescence; hits give high values; 0 = fully inhibited enzyme, 1 = untreated enzyme | activation factor at 5 µM | 96,000 tested, under 10 active;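 active = activation factor of at least 2 at 5 µM in the primary screen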;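 also: 0 = wells with 2.5 mM tranylcypromine and 1 = vehicle-only wells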
* hit, by the source's call; nt = no result shown. This is a sample that favours compounds with a hit; in the whole collection about 21% have one here.

SMILES	CYP2C9 act	CYP2C19 inh	MRP-1 activ	MRP reversal	CYP2C9 inhib	CYP2C19 activ
COc1ccc(-c2noc(CN(C(=O)c3c(-c4ccccc4Cl)noc3C)C(C)C)n2)cc1	0.4	62*	-1	10	57*	0.4
CC(C)C(C(=O)Nc1nccs1)c1ccccc1 (stereo not drawn)	0.5	68*	-1	2	52*	0.3
CCn1c(SCCC#N)nnc1-c1ccncc1	1	44	-2	13	2	0.6
O=C(Nc1nc(-c2ccc(S(=O)(=O)N3CCOCC3)cc2)cs1)c1ccccc1	0.5	9	0	9	48	0.9
COCCCNC(=O)c1cc2c(-c3ccc(Cl)cc3)nn(C)c2s1	0.8	8	-5	8	22	0.9
COc1ccc(CCN2C(=NC(=O)CC(C)C)SC3CS(=O)(=O)CC32)cc1 (stereo not drawn)	0.4	82*	-4	16	56*	0.2
CCOC(=O)c1cnc2c(ccc3ccccc32)c1NCCO	nt	nt	-1	-22	nt	nt
Cc1cc(C)nc(N(C#N)Cc2ccccc2)n1	2*	6	-2	17	-103	0.9
COc1ccc(C2N=C(c3ccccc3)C(C)(C)N2O)cc1OC (stereo not drawn)	1	32	0	-22	2	0.7
Cc1cccc(NC2=C(NC(=O)c3ccccc3)C(=O)c3ccccc3C2=O)c1	nt	nt	-5	nt	nt	nt
Cc1ccc(-c2nnn(CC(=O)N(c3ccccc3)C(C(=O)NC(C)(C)C)c3cccs3)n2)o1 (stereo not drawn)	nt	nt	-2	30	nt	nt
O=C(Cc1c(Sc2ccccc2)c2ccccc2n1Cc1ccccc1)NCCO	nt	nt	-4	nt	nt	nt
Cc1cc(Cl)c(S(=O)(=O)N2CCSCC2)cc1OCC(=O)NC1CCCCC1	0.4	66*	-1	-5	57*	0.3
Cc1cc(N2CCN(Cc3ccccc3)CC2)n2nc(C)c(-c3ccccc3)c2n1	0.9	16	-1	-39	15	0.8
O=C(O)CC(c1cccc2ccccc12)n1cccc1 (stereo not drawn)	0.5	23	-1	-2	51*	0.8
COc1ccccc1OC(=O)c1cc(Cl)nc2ccccc12	0.3	14	-2	nt	75*	0.9
CC1CCc2c(nc3ncnn3c2N2CCN(c3ccccc3)CC2)C1 (stereo not drawn)	0.1	40	-3	46	90*	0.6
O=C(CCNS(=O)(=O)c1ccc2c(c1)CCC(=O)N2)Nc1ccc2c(c1)OCCO2	0.9	-13	-2	2	11	1.1
N#Cc1ccc(NC(=O)COC(=O)CCNS(=O)(=O)c2ccccc2)cc1	nt	nt	0	nt	nt	nt
COCCNC(=O)c1cccc(Nc2nc(-c3ccccc3)c3cc(Cl)ccc3n2)c1	nt	nt	0	nt	nt	nt
COc1ccc(C2C(C#N)=C(C)NC3=C2C(=O)CC(C)(C)C3)c(OC)c1 (stereo not drawn)	0.6	13	-3	29	39	0.9
Cc1nc2ccccc2c2c1C(=O)N(C1CCCCCCC1)C2=O	0.9	12	-3	2	15	0.9
COc1ccc(CNc2nc3ccccc3n2Cc2ccc(Cl)cc2)cc1OC	nt	nt	-1	nt	nt	nt
CCOC(=O)C(NC(=O)N(C)C)(Nc1sc(C)c(CC)c1C#N)C(F)(F)F (stereo not drawn)	nt	nt	-2	nt	nt	nt
COc1cc(-c2nnc3sc(-c4cccnc4)nn23)cc(OC)c1OC	nt	nt	nt	2	nt	nt
SMILES	CYP2C9 act	CYP2C19 inh	MRP-1 activ	MRP reversal	CYP2C9 inhib	CYP2C19 activ
CCOC(=O)CSc1nnc(CNc2ccccc2Cl)n1-c1ccccc1	0.8	48	-2	8	20	0.5
CC1=C(C(=O)OCCOc2ccccc2)C(c2ccc(C)o2)C2=C(CC(C)(C)CC2=O)N1 (stereo not drawn)	0.2	78*	0	-4	82*	0.2
Cc1cc(C)c(Cc2c(C)nc3c(C(=O)NCc4ccco4)cnn3c2C)c(C)c1	0.2	8	-5	2	78*	0.9
O=C(CN1CCN(Cc2ccc(F)cc2Cl)C1=O)NCCc1ccccc1	0.4	54*	-1	16	58*	0.5
CCOC(=O)N1CCN(C(c2ccc(F)cc2)c2sc3nc(C)nn3c2O)CC1 (stereo not drawn)	1	8	-1	13	-4	0.9
COc1ccc(N2C(=O)CCC(C(=O)N3CCCCC3)C2c2ccc(F)cc2)cc1 (stereo not drawn)	0.9	11	-3	9	8	0.9
CC(NC(=O)/C=C/c1ccc(Br)cc1)c1ccc(Cl)cc1 (stereo not drawn)	nt	nt	0	nt	nt	nt
COc1ccccc1CNC(=O)CSCc1cnn(-c2ccccc2)c1-n1cccc1	0.1	97*	-1	-10	88*	0
COc1cc(C(=O)NCCC(=O)NC2CCCCCCC2)cc(OC)c1OC	0.6	83*	-5	-6	37	0.2
CCn1c(Cc2ccccc2)nnc1SCC(=O)Nc1ccc(N)cc1	0.9	20	-1	-5	6	0.8
NC(=O)c1ccsc1NC(=O)CSc1nc2ccccc2c(=O)n1CCCO	0.4	44	-4	4	58*	0.6
Cc1cc(C)c(S(=O)(=O)c2c(C)cccc2C)c(Cl)n1	0.6	75*	-1	nt	43	0.3
COC(=O)CC/C(O)=C1/C(=N)CC(C)(C)CC1=O	1	0	0	3	3	1
Cc1ccc(NC(=S)/C(=C(\[O-])c2ccc(C)c([N+](=O)[O-])c2)[n+]2ccccc2)cc1C	0.3	38	-5	4	69*	0.6
CCOc1ccc(S(=O)(=O)N2CCN(C(=S)NCc3ccco3)CC2)cc1	nt	nt	-3	nt	nt	nt
COc1ccc(NC(=O)CN2C(=O)CC(C)(C)S(=O)(=O)c3ccccc32)cc1	0.7	26	0	-15	25	0.7
O=C(CCSc1nc(-c2ccco2)cc(C(F)(F)F)n1)N1CCN(c2ccccn2)CC1	0.1	86*	-2	-6	86*	0.1
CCOC(=O)c1cccc(COC(=O)c2cccc(-c3nnc(-c4ccccc4)o3)c2)c1	nt	nt	0	nt	nt	nt
COc1cccc(NC(=O)c2nc3ncccn3n2)c1	2*	-16	-3	6	-95	1.2
COc1cc(C)ccc1OCCOc1ccccc1Cl	0.7	70*	0	nt	28	0.3
Cc1ccc(NC(=O)CCn2c(=O)oc3ccccc32)c(C)c1	1	29	1	7	5	0.7
c1ccc2[nH]c(CSc3nccs3)nc2c1	nt	nt	-3	nt	nt	nt
COc1ccc(OC)c(S(=O)(=O)Nc2ccc(C(N)=O)cc2)c1	0.7	60*	-2	12	30	0.4
CCn1c(=O)cc(SCC(=O)NCc2ccco2)c2ccccc21	1.7	19	-2	-32	-74	0.8
CCCCNS(=O)(=O)c1ccc2nc(SCC(=O)c3ccc(C#N)cc3)[nH]c2c1	0.1	74*	0	3	88*	0.3
SMILES	CYP2C9 act	CYP2C19 inh	MRP-1 activ	MRP reversal	CYP2C9 inhib	CYP2C19 activ
N#CC1=C(S)N=C(N)C(c2nc(-c3ccccc3)cs2)C12CCCCC2 (stereo not drawn)	0.3	60*	-5	nt	67*	0.4
CC(=O)Nc1cccc(-c2csc(NCc3ccco3)n2)c1	0.6	48	-2	3	39	0.5
CC(=O)Oc1ccc(N2C(=O)C3C4C=CC(CO)(O4)C3C2=O)cc1 (stereo not drawn)	1.3	-16	-1	-6	-33	1.2
CC12C=CC3(CN(Cc4ccccc4)C(=O)C3C1C(=O)NC1CC1)O2 (stereo not drawn)	1	11	-3	6	2	0.9
O=C(CCCc1c[nH]c2ccccc12)Nc1ccc2ccccc2c1	nt	nt	-3	nt	nt	nt
Cc1cc(C(=O)CSc2nnc(-c3ccccc3)n2C)c(C)n1C	1	78*	1	10	1	0.2
